According to PubChem BioAssay (NCATS):
“And” between values parts separate entries of the source, which are not always exact repeats. Equal entries are not always repeated. Records with an inconclusive call do not appear. Entries that show only a call come without a potency. The source made the active and inactive calls. Calls follow the shape of the dose curve; as a rule, active = well fitted curve in the direction sought with a large enough effect; inconclusive = small, poorly fitted or top-dose-only effect, or another doubt; inactive = no such curve, though single readings can be large; an effect the other way counts as inactive or inconclusive.

Key:
[1] = qHTS of pediatric cancer cell lines to identify multiple opportunities for drug repurposing: Confirmatory screen for TC32 cells (AID 1347118);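 also: potency is read from the fitted curve at half-maximal effect; cells exposed to compound for 48 h before the read; nearly all actives have a fitted effect of over 65% in size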
Outline: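 Luminescent CellTiter-Glo read-out of metabolically active TC32 cells after 48 h compound exposure. Primary: MIPE 11-point, 0.78 nM–46 µM; NPC 8-point, 0.59 nM–46 µM. Confirmatory: 11-point dilutions.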

[2] = qHTS of pediatric cancer cell lines to identify multiple opportunities for drug repurposing: Confirmatory screen for MG 63 (6-TG R) cells (AID 1347119); also: nearly all actives have a fitted effect of over 55% in size
Outline: (§1)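 Cells (500-1,000/well) rested 5 h, then received compounds for 48 h; metabolically active cells were measured by CellTiter-Glo luminescence. Final concentrations spanned up to 46 µM (MIPE, 11-point) or 0.59 nM-46 µM (NPC, 8-point) in primary screens, 11-point in follow-ups.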

[3] = qHTS of pediatric cancer cell lines to identify multiple opportunities for drug repurposing: Confirmatory screen for Rh41 cells (AID 1347123); also: nearly all actives have a fitted effect of over 60% in size; also: potency is read from the fitted curve at half-maximal effect
Outline: as §1

[4] = qHTS of pediatric cancer cell lines to identify multiple opportunities for drug repurposing: Confirmatory screen for RD cells (AID 1347124);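 also: cells exposed to compound for 48 h before viability readout; nearly all actives have a fitted effect of over 65% in size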; also: potency is read from the fitted curve at half-maximal effect
Outline: as §1

[5] = qHTS of pediatric cancer cell lines to identify multiple opportunities for drug repurposing: Confirmatory screen for SK-N-SH cells (AID 1347129);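 also: cells exposed to compound for 48 h before viability read; nearly all actives have a fitted effect of over 60% in size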
Outline: as §1

Furin (Homo sapiens) = Furin (Homo sapiens) (UniProt P09958); test: Furin counterscreen qHTS for Zika virus inhibitors (AID 1347149); also: nearly all actives have a fitted effect of over 70% in size; also: potency is read from the fitted curve at half-maximal effect
Chain of Furin (Homo sapiens) (P09958 whole entry, looked up): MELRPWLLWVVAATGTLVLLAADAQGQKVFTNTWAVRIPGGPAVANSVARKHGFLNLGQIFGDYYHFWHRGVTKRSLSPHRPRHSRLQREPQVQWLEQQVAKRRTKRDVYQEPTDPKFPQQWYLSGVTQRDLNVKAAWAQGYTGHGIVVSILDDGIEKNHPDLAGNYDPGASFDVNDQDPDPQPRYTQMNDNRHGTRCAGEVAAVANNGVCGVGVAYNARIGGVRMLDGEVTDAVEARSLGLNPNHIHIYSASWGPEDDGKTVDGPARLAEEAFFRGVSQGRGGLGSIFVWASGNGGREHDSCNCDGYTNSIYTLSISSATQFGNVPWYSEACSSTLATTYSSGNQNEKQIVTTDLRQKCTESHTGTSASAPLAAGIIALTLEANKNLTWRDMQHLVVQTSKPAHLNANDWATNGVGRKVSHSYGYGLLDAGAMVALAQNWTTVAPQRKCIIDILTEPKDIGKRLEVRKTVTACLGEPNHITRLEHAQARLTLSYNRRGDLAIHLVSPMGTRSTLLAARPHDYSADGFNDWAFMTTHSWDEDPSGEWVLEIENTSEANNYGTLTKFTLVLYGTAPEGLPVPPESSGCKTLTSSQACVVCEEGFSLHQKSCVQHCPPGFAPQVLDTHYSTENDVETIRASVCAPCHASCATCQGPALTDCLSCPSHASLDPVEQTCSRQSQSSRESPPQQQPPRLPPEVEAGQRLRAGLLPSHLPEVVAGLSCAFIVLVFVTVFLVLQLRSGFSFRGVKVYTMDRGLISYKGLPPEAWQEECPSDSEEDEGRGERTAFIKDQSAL
Outline: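 Counterscreen measures cleavage of 2 microM BOC-RVRR-AMC, below its ~15 microM Km, by 5 nM full-length human furin at pH 7.0 after a 15-min compound preincubation. Inhibition derives from the 15-min fluorescence increase at 37C.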

[6] = test system: Zika virus NS2B-NS3 protease (unlinked); test: Optimization of GU AMC qHTS for Zika virus inhibitors: Unlinked NS2B-NS3 protease assay (AID 1347151); also: nearly all actives have a fitted effect of over 80% in size; also: potency is read from the fitted curve at half-maximal effect
Outline: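 Percent inhibition is derived from the 15-min change in AMC fluorescence, normalized against no-inhibitor and no-enzyme controls, then fitted to a 4-parameter Hill curve. Aprotinin was the intraplate control.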

[7] = test system: Zika virus NS2B-NS3 protease (linked construct); test: Confirmatory screen NINDS AMC qHTS for Zika virus inhibitors (AID 1347152); also: nearly all actives have a fitted effect of over 70% in size; also: potency is read from the fitted curve at half-maximal effect
Outline: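 In this dose-response qHTS, AMC release from 10 microM Bz-Nle-KRR-AMC by 1 nM linked protease is measured over 15 minutes (about 20% conversion) at pH 8.0. Percent inhibition is fitted to a 4-parameter Hill curve.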

[8] = test system: Zika virus NS2B-NS3 protease (unlinked complex); test: Confirmatory screen GU AMC qHTS for Zika virus inhibitors (AID 1347153); also: nearly all actives have a fitted effect of over 70% in size;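 as to potency: enzyme at 25 nM with substrate at 10 µM below its Km of 18.3 µM; potency is read from the fitted curve at half-maximal effect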
Outline: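 Noncovalent NS2B hydrophilic domain/NS3 protease complex (25 nM) in 10 mM Tris-HCl pH 8.0, 0.01% Tween 20 was preincubated 15 min at room temperature with compounds. Then 10 µM AMC substrate (Km 18.3 µM) was added; fluorescence was read over 15 min and fitted to a 4-parameter Hill equation.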

[9] = test system: Zika virus NS2B-NS3 protease; test: Primary screen GU AMC qHTS for Zika virus inhibitors (AID 1347154); also: nearly all actives have a fitted effect of over 70% in size; also: potency is read from the fitted curve at half-maximal effect
Outline: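 Fluorogenic AMC-substrate cleavage by noncovalent NS2B-NS3 protease complex (25 nM, pH 8.0 Tris buffer with Tween 20) followed for 15 minutes at room temperature (~20% conversion). Percent inhibition from ex340/em450 signal change, fitted by 4-parameter Hill equation.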

[10] = qHTS of pediatric cancer cell lines to identify multiple opportunities for drug repurposing: Confirmatory screen for control Hh wild type fibroblast cells (AID 1347121); also: nearly all actives have a fitted effect of over 70% in size
Outline: as §1

[11] = qHTS of pediatric cancer cell lines to identify multiple opportunities for drug repurposing: Confirmatory screen for Rh18 cells (AID 1347125); also: nearly all actives have a fitted effect of over 55% in size
Outline: as §1

[12] = qHTS of pediatric cancer cell lines to identify multiple opportunities for drug repurposing: Confirmatory screen for OHS-50 cells (AID 1347128);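 also: compound exposure lasted 48 h at 37 degrees C; nearly all actives have a fitted effect of over 55% in size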
Outline: as §1

[13] = ZIKV-mCherry secondary qHTS for Zika virus inhibitors (AID 1347158); also: potency is read from the fitted curve at half-maximal effect
Outline: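 Compounds were tested in Vero monkey kidney cells infected with recombinant mCherry-expressing Zika virus at MOI 1 for 48-72 h at 37 °C. Fixed cells were nuclear-stained and imaged, and infection rate was taken as the fraction of mCherry-positive cells.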

[14] = test system: Zika virus NS2B-NS3 protease (unlinked complex); test: Primary screen GU Rhodamine qHTS for Zika virus inhibitors: Unlinked NS2B-NS3 protease assay (AID 1347159); also: nearly all actives have a fitted effect of over 60% in size; also: potency is read from the fitted curve at half-maximal effect
Outline: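 Buffer 10 mM Tris-HCl pH 8.0, 0.01% Tween 20. Unlinked protease 25 nM; compound preincubation 15 min, RT, protected from light. Substrate Rhod110, 1.5 microM; ~15% conversion in 15 min.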

[15] = target: N-terminal Xaa-Pro-Lys N-methyltransferase 1 (Homo sapiens) (UniProt Q9BV86); test: qHTS Assay for Inhibitors of N-terminal methyltransferase 1 (NTMT1): LOPAC validation of the NTMT1 SAHH-coupled ThioGlo3 Assay (AID 1347143); also: potency is read from the fitted curve at half-maximal effect
Chain of N-terminal Xaa-Pro-Lys N-methyltransferase 1 (Homo sapiens) (Q9BV86 whole entry, looked up): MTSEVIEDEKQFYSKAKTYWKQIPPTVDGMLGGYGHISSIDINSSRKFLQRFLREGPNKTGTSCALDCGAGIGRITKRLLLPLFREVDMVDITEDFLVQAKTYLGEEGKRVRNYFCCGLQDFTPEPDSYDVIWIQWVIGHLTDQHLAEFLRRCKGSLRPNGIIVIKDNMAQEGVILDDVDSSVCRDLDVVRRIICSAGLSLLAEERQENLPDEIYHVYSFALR
Outline: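 NTMT1 125nM + cpds (various conc.), 1 min RT; add SAM 100uM/SAHH 10uM/ThioGlo3 15uM (addition mix). SAHH-coupled thiol detection, Ex340/Em450, t0 and 30 min RT; signal normalized to background. LOPAC 1280-cpd pilot.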

[16] = Confirmatory screen GU Rhodamine qHTS for Zika virus inhibitors qHTS (AID 1347157); details: purified enzyme assay, Rhodamine110 substrate fluorescence, 15 min
Outline: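 A qHTS format was used, with compound concentrations ranging up to 114 microM. Each compound was preincubated with 25 nM NS2B-NS3 protease, and the substrate was then added at 1.5 microM. Curves were fitted with a 4-parameter Hill model.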

## CCc1nc(N)nc(N)c1-c1ccc(Cl)cc1
[1]
  Potency: 2.93 µM (active)
[2]
  Potency: inactive
[3]
  Potency: 10.4 µM (active)
[4]
  Potency: 9.27 µM (active)
[5]
  Potency: inactive
Furin (Homo sapiens)
  Potency: inactive
[6]
  Potency: inactive
[7]
  Potency: inactive
[8]
  Potency: inactive
[9]
  Potency: inactive

## C=C(c1ccc(C(=O)O)cc1)c1cc2c(cc1C)C(C)(C)CCC2(C)C
[2]
  Potency: inactive
[10]
  Potency: inactive
[3]
  Potency: inactive
[4]
  Potency: inactive
[11]
  Potency: inactive
[12]
  Potency: inactive
[5]
  Potency: inactive
Furin (Homo sapiens)
  Potency: inactive
[7]
  Potency: 19.2 µM (active)
[8]
  Potency: 19.2 µM (active) and 21.5 µM (active)
[9]
  Potency: 9.61 µM (active) and 14.4 µM (active)
[13]
  Potency: 7.08 µM (active)
[14]
  Potency: 3.16 µM (active)

## CC(=O)NC[C@H]1CN(c2ccc(N3CCOCC3)c(F)c2)C(=O)O1
[15]
  Potency: inactive
[6]
  Potency: inactive
[9]
  Potency: inactive
[14]
  Potency: inactive

## CCOC(=O)C(C)Oc1cccc2c(=O)n(CC(=O)Nc3ccc4c(c3)OCCO4)ccc12 (centres undefined)
[6]
  Potency: 21.2 µM (active)
[9]
  Potency: inactive

## NCCCCNCCCN
[15]
  Potency: inactive
[6]
  Potency: inactive
[9]
  Potency: inactive

## CC1(C)NC(=O)N(c2ccc([N+](=O)[O-])c(C(F)(F)F)c2)C1=O
[15]
  Potency: inactive
[6]
  Potency: inactive
[9]
  Potency: inactive

## O=C(c1ccccc1)c1ccc2n1CCC2C(=O)O (centres undefined)
[15]
  Potency: inactive
[6]
  Potency: inactive
[9]
  Potency: inactive

## CN(C)CCCC1(c2ccc(F)cc2)OCc2cc(C#N)ccc21 (centres undefined)
[6]
  Potency: inactive
[9]
  Potency: inactive
[14]
  Potency: inactive

## CC(=O)N1CCN(c2ccc(OC[C@H]3CO[C@](Cn4ccnc4)(c4ccc(Cl)cc4Cl)O3)cc2)CC1
[15]
  Potency: 50.1 µM (active)
[6]
  Potency: inactive
[9]
  Potency: inactive

## COc1cc2c(cc1OC)C1CC(=O)C(CC(C)C)CN1CC2 (centres undefined)
[15]
  Potency: inactive
Furin (Homo sapiens)
  Potency: 27.1 µM (active)
[7]
  Potency: inactive
[8]
  Potency: inactive
[9]
  Potency: inactive

## CCOC(=O)C1=C(O)C(=O)N(Cc2ccccc2)C1
[15]
  Potency: inactive
[6]
  Potency: inactive
[9]
  Potency: inactive

## O=c1c(O)c(-c2cc(O)c(O)c(O)c2)oc2cc(O)cc(O)c12
[15]
  Potency: 5.01 µM (active)
Furin (Homo sapiens)
  Potency: inactive
[6]
  Potency: 21.2 µM (active)
[9]
  Potency: 9.61 µM (active)
[16]
  Potency: 17.8 µM (active)
[13]
  Potency: inactive

## COc1ccccc1N1CCN(CCN(C(=O)C2CCCCC2)c2ccccn2)CC1
[15]
  Potency: inactive
[6]
  Potency: inactive
[9]
  Potency: inactive
[14]
  Potency: inactive

## Nc1nc(N)c(N=O)c(OCC2CCCCC2)n1
[15]
  Potency: inactive
[6]
  Potency: inactive
[9]
  Potency: inactive

## O=c1c(O)c(-c2ccc(O)cc2O)oc2cc(O)cc(O)c12
Furin (Homo sapiens)
  Potency: inactive
[6]
  Potency: 11.9 µM (active)
[16]
  Potency: 20 µM (active)
[13]
  Potency: inactive

## O=c1ccc2ccc(O)c(O)c2o1
[15]
  Potency: 39.8 µM (active)
[6]
  Potency: inactive
[9]
  Potency: inactive

## COc1c2occc2cc2ccc(=O)oc12
Furin (Homo sapiens)
  Potency: inactive
[9]
  Potency: inactive
